Pf growth 48h: Primary qHTS for delayed death inhibitors of the malarial parasite plastid, 48 hour incubation; AID 504832, 2011; 310,000 tested, 5.9% active; P. falciparum luciferase growth in erythrocytes, 48 h; Potency, µM (highest dose often 28.7 µM), for the others: top-dose activity change, negative = inhibition, usual class: inhibitors; active = well fitted inhibition curve with a large enough effect; inconclusive = small, poorly fitted or top-dose-only effect, or another doubt; inactive = no such curve, though single readings can be large or run the other way; also: potency is read from the fitted curve at half-maximal effect; % is scaled to controls: 0 for no effect and ±100 for the full control effect
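First compound was added to culture medium, then infected red cells at 0.1% parasitemia and 2% hematocrit (final). After incubation at 37 C under 5% CO2, luciferase detection reagent was dispensed and light output recorded.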
Pf growth 96h: Primary qHTS for delayed death inhibitors of the malarial parasite plastid, 96 hour incubation; Potency, µM (series often up to 28.7 µM), for inactives: top-dose activity change, negative = inhibition, usual class: inhibitors; P. falciparum luciferase reporter growth, 96 h; 320,000 tested, 6.9% active; AID 504834, 2011; active = well fitted inhibition curve with a large enough effect; inconclusive = small, poorly fitted or top-dose-only effect, or another doubt; inactive = no such curve, though single readings can be large or run the other way; also: potency is read from the fitted curve at half-maximal effect; % is scaled to controls: 0 for no effect and ±100 for the full control effect
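96 h incubation, 37 C, 5% CO2, of luciferase-reporter P. falciparum-infected RBCs (2% hematocrit, 0.05% parasitemia final) with test compounds; endpoint luminescence.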
Cycloheximide cs: Cycloheximide Counterscreen for Small Molecule Inhibitors of Shiga Toxin; cell reporter, cycloheximide protein synthesis inhibition counterscreen; AID 2314, 2010; max response, %; 300,000 tested, 12% active; in the data active = max response mostly above about 13%, no sharp cut-off; inactive = mostly below about 14%; also: read at 38.3 µM for the half of the compounds with a filed dose; 0% is about no effect
Shiga toxin inh: A qHTS for Small Molecule Inhibitors of Shiga Toxin; Vero cells, Shiga toxin protein synthesis inhibition reporter; inhibition, % at 38.7 µM; 290,000 tested, 9.2% active; AID 2315, 2010; in the data active = inhibition mostly above about 28%, no sharp cut-off; inactive = mostly below about 43%; also: 0% is about no effect
NS1 function inh: qHTS Assay for Inhibitors of Influenza NS1 Protein Function | 270,000 tested, 0.4% active | Potency, µM (titrated, usually from 46.1 µM), for the others: at the top dose activity, positive = more growth | AID 2326, 2010; also: potency is read from the fitted curve at half-maximal effect; actives are rising curves; nearly all actives have a fitted effect of over 50% in size
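In this qHTS, NS1 from influenza A is expressed in budding yeast, where it slows growth. Cells are switched from glucose to 2% galactose medium (pH 6.0, -URA), treated with compound, and growth recovery is read at OD600.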
SARS PLP yeast: qHTS of Yeast-based Assay for SARS-CoV PLP; AID 485353, 2010; S. cerevisiae expressing SARS-CoV PLpro, growth rescue; 330,000 tested, 0.19% active; Potency, µM (top dose mostly 32.9 µM), inactives show at the highest dose activity, positive = growth rescue, usual class: activators; also: potency is read from the fitted curve at half-maximal effect; 0% is about no effect; nearly all actives have a fitted effect of over 55% in size
Numbers without * were called inactive; ? = inconclusive; / = not tested or not shown. Shown are actives, neighbours in structure and some others; about 21% of the full set was active somewhere. Unless noted, calls follow the shape of the full dose curve.

SMILES	Pf growth 48h	Pf growth 96h	Cycloheximide cs	Shiga toxin inh	NS1 function inh	SARS PLP yeast
O=C(CCNS(=O)(=O)c1ccccc1)OCC(=O)c1ccc(Br)cc1	-22%	21%	/	/	/	4%
O=C(Nc1nnc(C2CCCCC2)s1)c1ccco1	69%	?	34*	80*	-43%	5%
Cc1csc(C(=O)NCC(=O)NNC(=O)c2cccc(Cl)c2)c1	-2%	7%	7	2	12%	6%
COc1ccc2nc(NCc3ccccc3)[nH]c2c1	?	/	24*	86	5%	6%
O=C(O)c1ccc(CSc2nnc(COc3ccc(Cl)cc3Cl)o2)cc1	/	2.6µM*	5	14	-56%	1%
O=C(Nc1ccccc1N1CCOCC1)c1ccccc1NS(=O)(=O)c1ccc(F)c(F)c1	/	0%	0	-15	-6%	-21%
Cc1cc(NC(=O)c2ccc(Br)c([N+](=O)[O-])c2)no1	15%	46%	20	28	/	0%
O=C(CCCCl)NC(=S)Nc1ccc(CN2CCOCC2)cc1	138%	?	13*	48	1%	2%
O=C(COc1ccc(Br)cc1)N(Cc1ccccc1)c1ccccn1	?	?	15	53*	-6%	-10%
Cc1cccc(OCC(=O)NNC(=O)C2CCCCC2C(=O)O)c1 (configuration not stated)	15%	-34%	7	12	?	-10%
Cc1c(C(=O)OCCN2CCCCC2)oc2ccccc12	-19%	-12%	14*	21	-8%	-2%
CC1CCCCC1NC(=O)c1cccc(S(=O)(=O)N2CCN(Cc3ccccc3)CC2)c1 (configuration not stated)	17µM*	15µM*	/	/	/	2%
CC(CNC(=O)C1CCCCC1C(=O)O)c1ccccc1 (configuration not stated)	-2%	/	-5	-15	-1%	8%
COc1cc(C(=O)NCc2nnc(SCC(=O)N3CCOCC3)o2)cc(OC)c1OC	8%	38%	-4	-16	/	3%
CCOc1ccc2nc(NC3=NC(c4ccc(OC)cc4)CC(=O)N3)nc(C)c2c1 (configuration not stated)	?	10µM*	-1	-16	?	5%
CCOc1cc2[nH]c(=O)n(CCCCC(=O)N3CCCCCC3)c(=O)c2cc1OCC	5.2µM*	10%	1	7	-1%	19%
COc1ccc(CN2CCN(CCCc3ccccc3)C(CCO)C2)c(OC)c1 (configuration not stated)	-25%	?	-2	-2	27%	2%
COc1cccc(C(=O)Nc2cc(OC)ccc2NC(=O)c2ccco2)c1	-17%	?	-2	-28	-4%	1%
CC(C[N+](C)(C)C)OC(=O)C1(c2ccccc2)CCCC1 (configuration not stated)	10µM*	?	3	-11	-6%	0%
CCOc1cc(C(=O)N/N=C/c2ccoc2)cc(OCC)c1OCC	-8%	?	-3	-10	12%	-1%
C/C(=N\NC(=O)c1ccc(F)cc1)c1ccc(NC(=O)Cc2ccccc2)cc1	12%	?	41*	90*	4%	0%
O=C(CCC(=O)N1CCN(c2ccccn2)CC1)Nc1nnc(C(F)(F)F)s1	-3%	?	-3	-1	-1%	1%
Nc1ccc(-c2nc3c(ccc4ccccc43)[nH]2)cc1	?	6%	25*	43*	-36%	?
COc1ccc2cc3cc(C(=O)N4CC(C)CC(C)C4)oc3nc2c1 (configuration not stated)	?	-17%	19	23	-13%	-3%
N#Cc1c(/N=C/c2ccc(-c3ccc(C(=O)O)c(Cl)c3)o2)sc2c1CCCC2	2%	16%	/	/	/	1%

Compound activity as filed in PubChem BioAssay.
